Results published in PubChem BioAssay (NCATS).
Several values for one entry are separate records, joined by “and”; a condition that tells them apart may be missing. Equal values may be shown once. Records with an inconclusive call do not appear. Where a call stands in place of a potency, no number is given. Activity calls are given as the source filed them. The call rests on the fitted dose curve; in most records, active means well fitted curve in the direction sought with a large enough effect; inconclusive means small, poorly fitted or top-dose-only effect, or another doubt; inactive means no such curve, though single readings can be large; an effect the other way counts as inactive or inconclusive. Where a SMILES comes first, the peptide text is derived from it. Bridges are numbered along the chain shown (N, C = ends). [ ]: non-standard residue; d: D form. The star is where a group is joined. X1 = CC[C@@H](C)[C@@H](N)C1=N[C@H](C(=O)*)CS1; d(aIle) = CC[C@H](C)[C@@H](N)C(=O)O; pGlu = O=C1CC[C@@H](C(=O)O)N1; dOrn = NCCC[C@@H](N)C(=O)O; X2 = CC[C@H](C)CCCCC(=O)*; Dab = NCC[C@H](N)C(=O)O

Experiments:
[1] = qHTS assay to identify small molecule inhibitors of chordoma cells - UCH-1 (AID 1259355); further: nearly all actives have a fitted effect of over 55% in size
How it was run: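 A 48hr growth-inhibition format: each drug tested at 15 concentrations together with added auranofin, camptothecin, doxorubicin, rubitecan and topotecan, with cell viability quantified as CellTiter-Glo luminescence.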

[2] = qHTS assay to identify small molecule inhibitors of chordoma cells - UCH-2 (AID 1259356); further: series mostly up to about 46 µM
[3] = P-glycoprotein substrates identified in KB-8-5-11 adenocarcinoma cell line, qHTS therapeutic library screen (AID 1346987); details: outcome: dose series up to 44.5 µM unless noted; further: nearly all actives have a fitted effect of over 65% in size; further: potency means the concentration at half of the fitted maximal effect
How it was run: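 Human cervical adenocarcinoma KB-8-5-11 cells, selected in colchicine to over-express P-gp and assayed without it, were exposed for 72 h to titrated compounds. An ATP-based luminescent viability signal gave AC50.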

SMILES | Potency [1] | Potency [2] | Potency [3]
OCCCNc1ccccc1 | inactive | inactive | inactive
C[Si](C)(C)O[Si](C)(C)C | inactive | inactive | inactive
O=C(CCCCCCCCCCCCC1CCCC1)Nc1ccc(S(=O)(=O)c2ccc(NC(=O)CCCCCCCCCCCCC3CCCC3)cc2)cc1 | inactive | inactive | inactive
C=CC1=C(C(=O)O)N2C(=O)[C@@H](NC(=O)/C(=N\O)c3csc(N)n3)[C@H]2SC1 (stereo in doubt) | inactive | inactive | inactive
CCCCC(O)c1ccccc1 (stereo not given) | inactive | inactive | inactive
O=C(CCCN1CCN2CCCC2C1)c1ccc(F)cc1 (stereo not given) | inactive | inactive | inactive
CC[C@H](C)CCCCC(=O)N[C@@H](CCN)C(=O)N[C@H](C(=O)N[C@@H](CCN)C(=O)N[C@H]1CCNC(=O)[C@@H]([C@H](C)O)NC(=O)[C@H](CCN)NC(=O)[C@H](CCN)NC(=O)[C@H](CC(C)C)NC(=O)[C@@H](CC(C)C)NC(=O)[C@H](CCN)NC1=O)[C@@H](C)O (X2-[Dab]T[Dab][Dab][Dab][dL]L[Dab][Dab][dT]; lactam 4-C) | inactive | inactive | inactive
C=Cc1ccc(S(=O)(=O)O)cc1 | inactive | inactive | inactive
c1ccc2ccccc2c1 | inactive | inactive | inactive
CC[C@H]1OC(=O)[C@H](C)[C@@H](O[C@H]2C[C@@](C)(OC)[C@@H](O)[C@H](C)O2)C(C)[C@@H](O[C@@H]2O[C@H](C)C[C@H](N(C)C)[C@@H]2O)[C@](C)(OC)C[C@@H](C)C(=O)[C@H](C)[C@@H](O)[C@]1(C)O (stereo not given in full) | inactive | inactive | inactive
CCCCCCCCCC(=O)NO | inactive | inactive | inactive
OCc1ccccc1 | inactive | inactive | inactive
Nc1ncnc2c1ncn2[C@H]1CC[C@@H](CO)O1 | inactive | inactive | inactive
CC[C@@H](C)[C@@H](N)C1=N[C@H](C(=O)N[C@@H](CC(C)C)C(=O)N[C@@H](CCC(=O)O)C(=O)N[C@@H](C(=O)N[C@@H]2CCCCNC(=O)[C@@H](CC(N)=O)NC(=O)[C@@H](CC(=O)O)NC(=O)[C@@H](Cc3cnc[nH]3)NC(=O)[C@@H](Cc3ccccc3)NC(=O)[C@@H]([C@H](C)CC)NC(=O)[C@@H](CCCN)NC2=O)[C@@H](C)CC)CS1 (X1-LE[d(aIle)][dK][dOrn][dI][dF][dH][dD][dN]; lactam 4-C) | inactive | inactive | inactive
CC(C)c1nc(N(C)S(C)(=O)=O)nc(-c2ccc(F)cc2)c1/C=C/C(O)CC(O)CC(=O)O (stereo not given) | inactive | inactive | inactive
CC/C=C\C/C=C\C/C=C\CCCCCCCC(=O)O | inactive | inactive | inactive
CN(CCO)CC(O)Cn1cnc2c1c(=O)n(C)c(=O)n2C (stereo not given) (tested in a mixture with another compound) | inactive | inactive | inactive
Cc1cccc(Nc2ncccc2C(=O)O)c1C | inactive | inactive | inactive
CN[C@H](CC(C)C)C(=O)N[C@H]1C(=O)N[C@@H](CC(N)=O)C(=O)N[C@H]2C(=O)N[C@H]3C(=O)N[C@H](C(=O)N[C@@H](C(=O)O)c4cc(O)cc(O)c4-c4cc3ccc4O)[C@H](O)c3ccc(c(Cl)c3)Oc3cc2cc(c3O[C@@H]2O[C@H](CO)[C@@H](O)[C@H](O)[C@H]2O[C@H]2C[C@](C)(N)C(O)[C@H](C)O2)Oc2ccc(cc2Cl)[C@H]1O (stereo not given in full) | inactive | inactive | inactive
O=C1C2CC3CC1CC(O)(C3)C2 | inactive | inactive | inactive

SMILES | Potency [1] | Potency [2] | Potency [3]
OB(O)O | inactive | inactive | inactive
COc1ccc2cc([C@H](C)CO)ccc2c1 | inactive | inactive | inactive
C=C1CC[C@H](O)C/C1=C\C=C1/CCC[C@]2(C)[C@@H]([C@H](C)CCCC(C)C)CC[C@@H]12 | inactive | inactive | inactive
C=CC(C)(O)CC/C=C(\C)CCC=C(C)C (stereo not given) | inactive | inactive | inactive
CCC(C(=O)NC(N)=O)c1ccccc1 (stereo not given) | inactive | inactive | inactive
O=C1c2ccccc2C(=O)C1c1ccc(F)cc1 | inactive | inactive | inactive
CC(=O)Nc1c(I)c(C(=O)N[C@H]2C(O)O[C@H](CO)[C@@H](O)[C@@H]2O)c(I)c(N(C)C(C)=O)c1I (stereo not given in full) | inactive | inactive | inactive
CO/N=C(\C(=O)N[C@@H]1C(=O)N2C(C(=O)O)=C(CSC(=O)c3ccco3)CS[C@H]12)c1csc(N)n1 | inactive | inactive | inactive
C=CCOc1ccc(CC(=O)O)cc1Cl | inactive | inactive | inactive
Nc1nc2c(c(=O)[nH]1)N(C=O)C(CNc1ccc(C(=O)N[C@@H](CCC(=O)O)C(=O)O)cc1)CN2 (stereo not given in full) | inactive | inactive | inactive
CC1(C)S[C@@H]2[C@H](NC(=O)C3(N)CCCCC3)C(=O)N2[C@H]1C(=O)O | inactive | inactive | inactive
O=P(O)(O)OC[C@H]1O[C@](O)(COP(=O)(O)O)[C@@H](O)[C@@H]1O | inactive | inactive | inactive
CO[C@H]1O[C@@H]2O[C@@]3(C)CC[C@H]4[C@H](C)CC[C@@H]([C@H]1C)[C@@]24OO3 | inactive | inactive | inactive
NC[C@@H]1O[C@H](O[C@H]2[C@@H](O)[C@H](O[C@@H]3[C@@H](O)[C@H](N)C[C@H](N)[C@H]3O[C@H]3O[C@H](CO)[C@@H](O)[C@H](O)[C@H]3N)O[C@@H]2CO)[C@H](N)[C@@H](O)[C@@H]1O | inactive | inactive | inactive
CC1C(=O)CC2C3(C)CCC2(C(C)C(=O)O)C(=O)C13 (stereo not given) | inactive | inactive | inactive
CCC(=O)OC(OP(=O)(CCCCc1ccccc1)CC(=O)N1C[C@H](C2CCCCC2)C[C@H]1C(=O)O)C(C)C (stereo not given in full) | inactive | inactive | inactive
CC(=O)Nc1ccc(NC(=S)NC(=O)c2ccc(C(C)(C)C)cc2)cc1 | inactive | inactive | 6.51 µM (active) and 9.2 µM (active)
CC(C)c1ncc([N+](=O)[O-])n1C | inactive | inactive | inactive
COC(=O)C(CN)c1c[nH]c2ccc(OC)cc12 (stereo not given) | inactive | inactive | inactive
CC(/C=C/C=C(\C)C(=O)O[C@@H]1O[C@H](CO[C@@H]2O[C@H](CO)[C@@H](O)[C@H](O)[C@H]2O)[C@@H](O)[C@H](O)[C@H]1O)=C\C=C\C=C(C)\C=C\C=C(/C)C(=O)O[C@@H]1O[C@H](CO[C@@H]2O[C@H](CO)[C@@H](O)[C@H](O)[C@H]2O)[C@@H](O)[C@H](O)[C@H]1O | inactive | inactive | inactive

SMILES | Potency [1] | Potency [2] | Potency [3]
Cc1ncc(C[n+]2csc(CCO)c2C)c(N)n1 | inactive | inactive | inactive
Cc1ccc(S(=O)(=O)O)cc1C | inactive | inactive | inactive
CC[C@H](C)[C@H](NC(=O)[C@H](Cc1ccccc1)NC(=O)[C@H](C)NC(=O)[C@H](CC(=O)O)NC(=O)[C@H](CCCCN)NC(=O)[C@H](CO)NC(=O)[C@@H]1CCCN1C(=O)[C@@H]1CCC(=O)N1)C(=O)NCC(=O)N[C@@H](CC(C)C)C(=O)N[C@@H](CCSC)C(N)=O ([pGlu]PSKDAFIGLM-NH2) | inactive | inactive | inactive
O=C(O[C@H]1CN2CCC1CC2)N1CCc2ccccc2[C@@H]1c1ccccc1 | inactive | inactive | inactive
CC(=C\c1ccccc1)/C=C1/SC(=S)N(CC(=O)O)C1=O | inactive | inactive | inactive
FC(F)(F)COCC(F)(F)F | inactive | inactive | inactive
COc1ccc(/C=N/NC(=O)c2ccncc2)c(C(=O)O)c1OC | inactive | inactive | inactive
Cc1cc2nc3c(=O)[nH]c(=O)nc-3n(C[C@H](O)[C@H](O)[C@H](O)COP(=O)(O)OP(=O)(O)OC[C@H]3O[C@@H](n4cnc5c(N)ncnc54)[C@H](O)[C@@H]3O)c2cc1C | inactive | inactive | inactive
F[Si-2](F)(F)(F)(F)F | inactive | inactive | inactive
CSCCC(N)C(=O)O (stereo not given) | inactive | inactive | inactive
CC(=O)N[C@@H]1C(O[C@H]2O[C@H](C(=O)O)C(O)[C@H](O)[C@H]2O)[C@H](O)[C@@H](CO)O[C@H]1O[C@@H]1C(C(=O)O)O[C@@H](O[C@H]2[C@H](O)[C@@H](CO)OC(O)[C@@H]2NC(C)=O)[C@H](O)[C@H]1O (stereo not given in full) | inactive | inactive | inactive
O=C(NCCNCC(O)COc1ccc(O)cc1)N1CCOCC1 (stereo not given) | inactive | inactive | inactive
CCCCC(CC)CCC(CC(C)C)OS(=O)(=O)O (stereo not given) | inactive | inactive | inactive
Cc1ccc(C(C)(C)c2ccc(C)cc2)cc1 | inactive | inactive | inactive
CC(=O)OCC(=O)[C@@]1(O)CC[C@H]2[C@@H]3CCC4=CC(=O)CC[C@]4(C)C3=CC[C@@]21C | inactive | inactive | inactive
NC(=O)OCC(O)COc1ccc(Cl)cc1 (stereo not given) | inactive | inactive | inactive
CO/N=C(\C(=O)N[C@@H]1C(=O)N2C(C(=O)O)=C(C[N+]3(C)CCCC3)CS[C@H]12)c1csc(N)n1 | inactive | inactive | inactive
CO | inactive | inactive | inactive
COC1=C(OC)C(=O)C(C/C=C(\C)CC/C=C(\C)CC/C=C(\C)CC/C=C(\C)CC/C=C(\C)CC/C=C(\C)CC/C=C(\C)CC/C=C(\C)CC/C=C(\C)CCC=C(C)C)=C(C)C1=O | inactive | inactive | inactive
CC(C)C[C@H](NC(=O)[C@@H](COC(C)(C)C)NC(=O)[C@H](Cc1ccc(O)cc1)NC(=O)[C@H](CO)NC(=O)[C@H](Cc1c[nH]c2ccccc12)NC(=O)[C@H](Cc1cnc[nH]1)NC(=O)[C@@H]1CCC(=O)N1)C(=O)N[C@@H](CCCN=C(N)N)C(=O)N1CCC[C@H]1C(=O)NNC(N)=O | inactive | inactive | inactive
